High-throughput results deposited in PubChem by National Center for Advancing Translational Sciences (NCATS).
HT1080-NT tox: kills 2HG-producing HT-1080-NT fibrosarcoma cells; 360,000 compounds, 1.6% hits; Potency, µM (doses to about 46.1 µM), actives largely listed as cytotoxic; AID 686970; HT-1080-NT fibrosarcoma viability, CellTiter-Glo ATP luminescence, 48 h;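 note: NT is the 2HG producing partner of a matched IDH1 knockdown line; nearly all actives have a fitted effect of over 55% in size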
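HT-1080-NT fibrosarcoma cells (2HG-overproducing), 750 cells/well in RPMI with 5% FBS, dosed after 2 h and incubated 48 h at 37C. CellTiter-Glo luminescence normalized to DMSO and no-cell wells; concentration-response curves fitted and classed.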
12-LOX inh: inhibitors of human 12S-lipoxygenase ALOX12; P18054; purified 12hLO, xylenol orange hydroperoxide absorbance; Potency, µM (titrated, usually from 108 µM), most hits filed as inhibitors; 580,000 compounds, 1.1% hits
Target sequence (P18054 whole entry, looked up): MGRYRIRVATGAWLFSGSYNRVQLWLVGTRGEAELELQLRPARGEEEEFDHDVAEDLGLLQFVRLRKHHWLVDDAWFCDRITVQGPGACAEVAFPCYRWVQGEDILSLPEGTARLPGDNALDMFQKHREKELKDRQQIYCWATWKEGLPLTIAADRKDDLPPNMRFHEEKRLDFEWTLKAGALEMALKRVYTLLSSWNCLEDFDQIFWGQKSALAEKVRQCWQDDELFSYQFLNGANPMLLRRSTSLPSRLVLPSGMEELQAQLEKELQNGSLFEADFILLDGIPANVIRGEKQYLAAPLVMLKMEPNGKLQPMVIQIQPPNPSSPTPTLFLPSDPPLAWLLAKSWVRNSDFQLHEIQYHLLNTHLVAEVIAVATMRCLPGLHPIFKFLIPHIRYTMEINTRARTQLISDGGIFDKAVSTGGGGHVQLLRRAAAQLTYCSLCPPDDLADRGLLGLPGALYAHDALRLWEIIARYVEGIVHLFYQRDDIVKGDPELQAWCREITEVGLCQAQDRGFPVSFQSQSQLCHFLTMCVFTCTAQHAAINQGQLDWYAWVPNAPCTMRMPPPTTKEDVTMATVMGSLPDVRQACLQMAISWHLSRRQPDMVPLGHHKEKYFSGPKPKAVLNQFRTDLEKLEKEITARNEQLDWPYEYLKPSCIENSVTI
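Purified human 12hLO at 150 nM in 25 mM Hepes, 0.01% Triton X-100, pH 7.0, preincubated 15 min at room temperature with compound. Reaction started with 40 uM arachidonic acid, 30 min at room temperature. Hydroperoxide measured by Fe-xylenol orange, 573/405 nm absorbance ratio.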
DT40 TDP1 no CPT: qHTS for Inhibitors of human tyrosyl-DNA phosphodiesterase 1 (TDP1): qHTS in cells in absence of CPT. DT40 Tdp1-/- hTDP1 cells, no CPT, ATP luminescence, 48 h. Potency, µM (top dose mostly 46.2 µM), hits mostly inhibitors. 420,000 compounds, 15% hits; note: nearly all actives have a fitted effect of over 55% in size
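Camptothecin absent (DMSO only). Human TDP1-complemented DT40 knockout cells, 400 cells/well, 37 °C for minimum 48 hr; ATP measured via CellTiter-Glo, 30 min dark incubation, luminescence.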
IL-1B inflam inh: inhibitors of inflammasome signaling (IL-1 beta secretion) | THP-1 LPS/ATP IL-1B secretion, AlphaLISA, 16 h; stronger effect = lower value | activity change, % at 57.5 µM | 360,000 compounds, 4.7% hits | AID 743279; in the data active = activity change below about -50%; inconclusive = mostly about -30% to -49%
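THP-1 cells pretreated 1 hr with compounds (up to 57.5 uM final), then stimulated with LPS (250 ng/mL final) plus ATP (1.25 mM final); secreted IL-1B measured by AlphaLISA after 16 hr, decreased signal indicating inhibition.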
HT1080 IDH1KD tx: kills HT-1080 cells with IDH1 knockdown | HT-1080 IDH1 knockdown viability, ATP luminescence, 48 h | Potency, µM (doses to about 46.1 µM), usual class: cytotoxic | 360,000 compounds, 2% hits | AID 686971
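Cytotoxicity counter-line: IDH1KD HT-1080, 48 h, CellTiter-Glo. Curves classed by r2, magnitude and activity.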
TDP1 cell CPT: DT40-hTDP1 cell growth loss with CPT; chicken DT40 Tdp1-/-;hTDP1 cells + 20 nM CPT, ATP luminescence, 48 h; Potency, µM (titrated, usually from 46.2 µM), usual class: inhibitors; 420,000 compounds, 12% hits; AID 686979; note: nearly all actives have a fitted effect of over 55% in size
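Chicken DT40 Tdp1-/- cells complemented with human TDP1, 400 cells/well, exposed to compounds plus 20 nM camptothecin for at least 48 h at 37 C; viability read as ATP content by CellTiter-Glo luminescence.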
A number is an active result; n = inactive; u = inconclusive; x = no result shown; [ ] = another dose, or the depositor's remark. Shown is part of a subset that was picked to be rich in hits. Unless noted, calls come from the whole dose curve; as a rule, active = well fitted curve in the direction sought with a large enough effect; inconclusive = small, poorly fitted or top-dose-only effect, or another doubt; inactive = no such curve, though single readings can be large; an effect the other way counts as inactive or inconclusive.

SMILES | HT1080-NT tox | 12-LOX inh | DT40 TDP1 no CPT | IL-1B inflam inh | HT1080 IDH1KD tx | TDP1 cell CPT
COc1cc(CN2CCC(C(=O)NC(c3ccc(-c4ccccc4)cc3)c3cnccn3)CC2)cc(OC)c1 (configuration not stated) | 23µM | u | 23µM | -53 | 23µM | 9.2µM
O=C(CCS(=O)(=O)c1cc2c3c(c1)CCN3C(=O)CC2)NCc1ccc(F)cc1 | x | n | n | x | x | n
CC(=O)Oc1ccc(Nc2ccccc2)cc1 | n | u | u | n | u | 18µM
CCCCNC(=O)c1nc(C2CCN(S(=O)(=O)c3ccc(OC(F)(F)F)cc3)CC2)oc1-c1ccccc1 | n | n | 6.51µM | n | n | 7.31µM
Fc1ccc2c(c1)C1OCCCC1C(c1ccccc1)N2 (configuration not stated) | u | n | 18.4µM | n | u | u
COc1ccc(N2CCN(CC(=O)Nc3ccccc3C(=O)NC(C)c3ccccc3)CC2)cc1 (configuration not stated) | n | n | 21µM | n | n | u
CCOC(=O)c1c(CSc2ccc(C)cc2)oc2ccc(O)cc12 | u | u | u | n | u | u
CN(C)c1ccc(C(=O)/C=C/c2ccccc2)cc1 | n | n | u | -101.8 | u | 20.6µM
CC(C)Nc1nc(-c2ccccc2CO)c2sccc2n1 | n | n | n | n | n | u
CCc1ccccc1C(=O)N1CC[C@@](O)(CCOC)[C@H](C)C1 | x | n | x | x | x | x
O=C(Nc1ccc(N2CCOCC2)cc1)c1cc2c(s1)CCCCC2 | n | n | 21µM | -80 | 7.3µM | 23µM
Cc1ccc(C2Cn3nnc(C(=O)Nc4ccc(Br)cc4)c3CO2)cc1 (configuration not stated) | x | n | x | x | x | x
O=C(C(=O)N1CCC(CNC(=O)C2COc3ccccc3O2)CC1)c1cc2ccccc2o1 (configuration not stated) | x | n | x | x | x | x
COc1cc(C2Nc3cccc4cccc(c34)N2)cc(OC)c1O | u | n | u | -90 | u | 18µM
Cc1ccc(CCNC(=O)c2ccc(CNS(=O)(=O)c3ccccc3)cc2)cc1 | x | n | 5.8µM | x | x | 6.5µM
CCc1ccc(NC(=O)c2ccc(CN3CC(=O)N4CCCCC4C3=O)cc2)cc1 (configuration not stated) | x | u | 20.6µM | x | x | u
CN1CCCN(C[C@@H]2CN(C(=O)c3ccnc4ccccc34)C[C@@H]2CO)CC1 | x | n | x | x | x | x
O=C(CCC1N=C2c3ccccc3N=C(SCc3ccc(F)cc3)N2C1=O)N1CCN(c2ccccc2)CC1 (configuration not stated) | x | n | 25.9µM | x | x | u
O=C(O)c1ccc(C(=O)C(=O)c2ccccc2)cc1 | n | n | n | n | n | n
CC(C)CNS(=O)(=O)c1ccc(CCC(=O)NCCC2=CCCCC2)cc1 | n | n | 23µM | n | n | u
CCc1ccc(S(=O)(=O)NCc2ccc(C(=O)NCCN(Cc3ccccc3)C(C)C)cc2)cc1 | u | n | 13µM | n | 16µM | 21µM
COc1ncccc1C(=O)N1CCCC(C(=O)Nc2cccc(-c3ccc(F)cc3)c2)C1 (configuration not stated) | n | n | 11.6µM | n | n | 20.6µM
COCCCn1c(SCC(=O)Nc2ccc(OC)cc2)nc2c(sc3ccccc32)c1=O | x | n | n | x | x | n
Cc1cccc(NC(=O)c2ccc(COc3ccccc3)cc2)c1 | x | n | x | x | x | x
O=C(c1cccs1)c1no[n+]([O-])c1C(=O)c1cccs1 | 18µM | x | 2.3µM | -97 | u | 1.8µM
SMILES | HT1080-NT tox | 12-LOX inh | DT40 TDP1 no CPT | IL-1B inflam inh | HT1080 IDH1KD tx | TDP1 cell CPT
COc1ccccc1CC(=O)N(Cc1nc(-c2ccc(C)cc2)no1)C1CCCCC1 | x | n | x | x | x | x
COC(=O)CSc1nnc(CNC(=O)c2ccco2)n1-c1ccc(F)cc1 | n | n | n | n | n | n
CCC(c1cccs1)N1C(=O)[C@H]2CN(S(=O)(=O)c3ccc(F)cc3F)C[C@H]2C1=O (some centres not stated) | x | n | x | x | x | x
O=[N+]([O-])c1ccc(Nc2ccc(Cl)cc2)nc1 | n | u | n | -57 | u | n
CCCC(O)(C(N)=O)c1ccccc1 (configuration not stated) | x | n | x | x | x | x
c1ccc(Oc2ncnc3c2cnn3-c2ccccc2)cc1 | x | n | x | x | x | x
CCc1cc2c(N=Nc3c(O)[nH]c4ccccc34)ncnc2s1 | n | n | 21µM | n | n | 18µM
Cn1c(N)c(C(=O)COC(=O)c2ccccc2C(=O)c2ccc(Cl)cc2)c(=O)n(C)c1=O | u | n | 15µM | u | u | u
CN(CCc1cnn(C)c1)C(=O)c1coc(COc2cccc(C(F)(F)F)c2)n1 | x | n | x | x | x | x
CCOC(=O)c1[nH]c2cc(OC)c(OC)cc2c1NC(=O)CCN1CCC(C(N)=O)CC1 | x | n | x | x | x | x
COc1ccccc1N1CCN(C(=O)CSc2ncccc2-c2nc3ccccc3[nH]2)CC1 | n | n | u | n | n | 14.6µM
CC(=O)N1CCC(N2C[C@@H]3OCC(=O)N(CC4CC4)[C@@H]3C2)CC1 | x | n | x | x | x | x
COc1ccc(NC(=O)CCc2nc(-c3ccccc3F)no2)cc1 | n | n | 2.6µM | n | n | u
Cc1ccccc1S(=O)(=O)N1CCN(C2CCN(CCC(C)C)C2=O)CC1 (configuration not stated) | x | n | x | x | x | x
NC(=NCc1ccc2c(c1)OCO2)NC(=O)c1ccccc1 | n | n | u | n | n | n
O=C(NCc1ccncc1)C1CCN(S(=O)(=O)c2ccccc2)CC1 | n | n | n | n | n | n
Cc1ccc(-c2nc(Cn3c(-c4ccccc4)nc(C)c(CCO)c3=O)c(C)o2)cc1 | x | n | x | x | x | x
CN(C)c1ccc(CN2CCC(C(N)=O)CC2)cc1 | n | n | n | n | n | n
Cc1ccc(C2(O)C(=O)c3ccccc3C2=O)c(O)c1C | n | u | u | n | n | u
COc1ccc(CC(=O)Nc2ccc(-c3noc(-c4ccccc4OC)n3)cc2)cc1 | n | u | u | -62.5 | u | u
Cc1cc(C)n2c(NC3CCCC3)c(-c3cc4ccccc4o3)nc2n1 | n | u | u | n | n | u
O=C(c1cc(F)cc(F)c1)N1C[C@@H](CO)[C@H](c2ccccn2)C1 | x | n | x | x | x | x
C=CCOn1c(=O)c(-c2ccccc2)[n+]([O-])c2ccccc21 | n | n | n | n | n | n
Cc1ccc2nc(Nc3nc(CSc4nnc(C)s4)cc(=O)[nH]3)nc(C)c2c1 | n | n | 15µM | -88 | n | u
Cc1cc(C(C#N)c2ccc(Cl)cc2)c(Cl)cc1NC(=O)CC(C)(C)C (configuration not stated) | x | n | x | x | x | x
SMILES | HT1080-NT tox | 12-LOX inh | DT40 TDP1 no CPT | IL-1B inflam inh | HT1080 IDH1KD tx | TDP1 cell CPT
Cc1cccc(CNC(=O)c2ccc(NC(=O)N3CCSc4ncccc43)cc2)c1 | x | n | n | x | x | n
COc1ccc(C2=Nc3ccc(C)cc3NC(c3ccc(Cl)cc3)=N2)cc1 | x | n | u | x | x | u
COc1ccccc1OCCn1cc(C(C)=O)c2ccccc21 | x | n | x | x | x | x
CCC(C)NC(=O)c1ccc2nc(-c3cccs3)c(-c3cccs3)nc2c1 (configuration not stated) | x | x | 13µM | x | x | 10µM
CCCCn1c(N2CCN(Cc3cccc(C)c3)CC2)nc2c1c(=O)[nH]c(=O)n2C | x | n | x | x | x | x
CN(N=Cc1ccccc1)C(=S)Nc1ccccc1 | n | u | 12µM | n | n | n
O=C(/C=C/c1cccc([N+](=O)[O-])c1)c1ccc2ccccc2c1 | x | n | x | x | x | x
